Screening results (PubChem BioAssay)
D3 ag: activates the human D3 dopamine receptor; P35462; D3R DiscoveRx beta-arrestin cells, luminescence, 90 min; max activation, %; 410,000 compounds, 0.58% hits; AID 652048; in the data active means max activation above about 30%; further: 0% is about no effect
Target sequence (P35462 whole entry, looked up): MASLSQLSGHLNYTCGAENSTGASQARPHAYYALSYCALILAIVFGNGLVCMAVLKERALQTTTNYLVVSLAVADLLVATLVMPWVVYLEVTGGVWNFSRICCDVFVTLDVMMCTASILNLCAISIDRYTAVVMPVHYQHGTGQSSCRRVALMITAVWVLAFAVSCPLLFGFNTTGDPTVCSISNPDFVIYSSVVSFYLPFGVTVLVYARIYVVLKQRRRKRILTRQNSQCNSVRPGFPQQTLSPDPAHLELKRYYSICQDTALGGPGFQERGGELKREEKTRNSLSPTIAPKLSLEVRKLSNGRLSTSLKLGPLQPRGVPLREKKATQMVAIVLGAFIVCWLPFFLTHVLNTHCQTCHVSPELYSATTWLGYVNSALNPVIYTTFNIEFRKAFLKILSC
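Cells at 1500/well, incubated overnight, then treated with pinned compounds (dopamine as control) for 90 min at 37 degrees C. DiscoveRx reagent added for 30 - 60 minutes at room temperature; luminescence read.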
GLP1R ag: activates the human GLP-1 receptor; P43220; HEK293 GLP-1R CRE-luciferase, luminescence, 4-6 h; cells express a hypersensitive GLP-1R form; 380,000 compounds, 0.007% hits; Potency, µM (doses to about 45.6 µM), for inactives: at the highest dose activation, actives largely listed as activators; AID 624172; further: potency means the concentration at half of the fitted maximal effect; % of control where 0% means no effect
DRD3 antagonist: blocks the human D3 dopamine receptor; AID 652054; D3R cells, DiscoveRx beta-arrestin luminescence, antagonist mode; active compounds read low; P35462; max response, negative = inhibition, %; 360,000 compounds, 2.5% hits; in the data active means max response below about -50%; inconclusive means no clear call, values can overlap the other calls; further: on the % scale 0 is the no-effect control and ±100 the full control effect
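Cells expressing the human receptor were seeded at 1500 cells/well, incubated overnight at 37 degrees C in 5% CO2, then exposed to library compounds with dopamine controls for 90 minutes at 37 degrees C before luminescent detection.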
GLP1R inv ag: inverse agonists of human GLP-1 receptor; Potency, µM (series often up to 38.3 µM), without a hit: at the highest dose activity change, negative = inhibition, usual class: inhibitors; HEK293 GLP-1R CRE-luciferase, luminescence, 24 h; GLP-1R form is constitutively active; P43220; AID 624417; 410,000 compounds, 1.6% hits; further: potency means the concentration at half of the fitted maximal effect; on the % scale 0 is the no-effect control and ±100 the full control effect; nearly all actives have a fitted effect of over 55% in size
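Inverse agonism was detected as reduced cAMP-driven luciferase luminescence after 24 h compound treatment. The cells were HEK293 clones expressing constitutively active human GLP-1R with the reporter. Reporter-only and GPR119 cell lines served as counterscreen controls.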
Numbers without * were called inactive; ? = inconclusive; . = no result shown; [ ] = another dose, or the depositor's remark. Sampled rows, rich in hits. Any-hit rate of the full collection: about 4.3%. Unless noted, the call rests on the fitted dose curve; in most records, active means well fitted curve in the direction sought with a large enough effect; inconclusive means small, poorly fitted or top-dose-only effect, or another doubt; inactive means no such curve, though single readings can be large; an effect the other way counts as inactive or inconclusive.

SMILES	D3 ag	GLP1R ag	DRD3 antagonist	GLP1R inv ag
COc1ccccc1N1CCN(CCCCN2C(=O)C3CCCN3C2=O)CC1 (stereo not given)	-18.2	9.1%	-86.7*	-2.2%
Cc1cc(C)n2c(Nc3ccccc3)c(-c3ccccc3)nc2n1	2.1	.	.	?
COc1ccc(Nc2sc(C(=O)c3ccc(Cl)cc3)c(N)c2C(=O)Nc2ccccc2OC)cc1	-2.4	3.2%	-60.5*	-28.8%
CCCCCn1c(=O)[nH]c2cc(C(=O)NCCN3C(C)CCCC3C)ccc2c1=O (stereo not given)	-27.2	6.1%	-22.1	1.78µM*
O=C(c1cn(-c2ccccc2)nc1-c1cccs1)N(CCO)Cc1ccccc1	-3.2	17.2%	-5.1	11.2µM*
COc1ccc(CNc2ccc3cc(S(=O)(=O)N4CCCCC4)ccc3n2)cc1	5.3	.	.	?
COc1ccc(CCNC(=O)C2c3ccccc3C(=O)N2Cc2ccccc2)cc1OC (stereo not given)	4.8	.	.	-20.5%
COc1ccc(C(CNC(=O)c2cccc(NS(=O)(=O)c3ccccc3)c2)N2CCCC2)cc1 (stereo not given)	-2.0	13.7%	-88.0*	?
COc1cc2c(-c3ccc(O)cc3)nc3c(c(C)nn3-c3ccccc3)c2cc1OC	79.7*	2.9%	29.2	-11.5%
Cc1ccc(-c2cc(C(F)(F)F)nc(SCC(=O)c3cccc([N+](=O)[O-])c3)n2)cc1	-3.3	-3.2%	-8.0	5.62µM*
CC(N)c1csc(NC(=O)Nc2cccc(C(F)(F)F)c2)n1 (stereo not given)	-18.8	-17.1%	-54.0*	?
COc1ccc(C2(O)CCN(C(=O)Cc3cccnc3)CC2)cc1	1.4	-4.3%	9.2	1.7%
O=c1c2cc(F)ccc2sn1-c1ccc(F)cc1	-2.5	-1.9%	2.4	-22.9%
CCOc1cc(OCC)c(C(=O)CCC(=O)O)cc1OCC	7.0	5.6%	.	.
COc1ccc(CCNCc2ccc(OCc3ccccc3)cc2)cc1	-2.6	13.0%	-7.7	?
CCOc1ccc(CNC(=O)C2=Cc3cccc(OC)c3OC2)cc1	4.1	.	.	12.7%
CC(C)COc1ccc(CSCCNC(=S)Nc2ccccc2)cc1	-10.7	1.8%	0.0	3.16µM*
COC(=O)[C@H](C)NC(=O)Nc1cccc(Br)c1	84.2*	11.6%	0.0	-7.8%
Cc1cc(OC(=O)c2ccccc2Cl)cc(=O)n1C	35.4*	-0.5%	85.7	-15.4%
CCCN1CCN(CCCNC(=S)Nc2ccc3nc(N4CCN(CC)CC4)cc(C)c3c2)CC1	-18.1	3.9%	?	?
CN1CCN(CC(O)COc2ccccc2)CC1 (stereo not given)	-0.1	-0.2%	6.2	0.3%
O=C(COc1ccccc1)Nc1nnc(SCc2cc(=O)n3cc(Cl)ccc3n2)s1	3.9	.	.	-8.2%
Cc1cccc(NC2=C(NCCO)C(=O)c3ccccc3C2=O)c1	-8.5	30.9%	-27.2	-20.9%
Cc1ccc(S(=O)(=O)N2CCOCC2)cc1NC(=O)CNCc1ccccc1Cl	34.8*	6.7%	-15.0	-18.0%
CCCn1c(SCc2nc(-c3ccccc3OCC)no2)nnc1-c1ccc(Cl)cc1	7.3	.	.	10µM*
SMILES	D3 ag	GLP1R ag	DRD3 antagonist	GLP1R inv ag
O=S1(=O)C=C(Sc2nc3cc(Cl)ccc3o2)c2ccccc21	-15.7	-26.8%	-77.5*	-13.5%
CCCCN1Cc2ccccc2Oc2cc(Br)ccc2S1(=O)=O	-18.5	5.0%	6.7	1.5%
COc1ccc(C(=O)Nc2ccccc2C(=O)NC(C(=O)NCc2ccco2)C(C)C)cc1 (stereo not given)	8.5	2.7%	-61.0*	-1.4%
Cc1ccc(Cl)cc1N1CCN(C(=O)CCn2c(=O)c3cccn3c3cccnc32)CC1	1.8	.	.	3.4%
Fc1cccc(NC(=S)NCc2ccccc2Cl)c1	-7.7	-1.0%	-2.8	10µM*
C[C@H](CO)N1C[C@H](C)[C@@H](CN(C)C(=O)Nc2ccccc2)Oc2ccc(NS(=O)(=O)c3cn(C)cn3)cc2C1=O	4.8	-2.0%	0.0	8.9%
COC(=O)c1ccc(OC)c(CN2CCCN(Cc3ccc(F)cc3)S2(=O)=O)c1	-1.2	19.8%	-0.1	10µM*
